PMC7862700, “An all-to-all approach to the identification of sequence-specific readers for epigenetic DNA modifications on cytosine”

Key:
Experiment in all cases: DAPPL (digital affinity profiling via proximity ligation, sequencing); 10 mM Tris-HCl pH 7.5, 50 mM NaCl, 1 mM DTT, 4% glycerol, room temperature, 30 min; GST-TFs on glutathione beads, 16-mer random dsDNA library, 0.1% formaldehyde crosslink after washing; high values mean tight binding
FEV = target: T1, FEV (Homo sapiens, UniProt Q99581 1-238); conditions: protein: recombinant; tags: N-terminal GST; dsDNA, one strand shown
T1 sequence: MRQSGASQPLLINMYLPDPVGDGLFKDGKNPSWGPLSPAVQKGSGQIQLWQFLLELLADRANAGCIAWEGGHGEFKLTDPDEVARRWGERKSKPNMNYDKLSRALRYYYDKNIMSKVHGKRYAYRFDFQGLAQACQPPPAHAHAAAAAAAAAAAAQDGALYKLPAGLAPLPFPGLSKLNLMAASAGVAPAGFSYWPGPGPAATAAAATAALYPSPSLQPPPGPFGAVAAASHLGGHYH
Outline: (§1)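 Binding signal is given per hexamer as its read frequency for a factor divided by its frequency in the tag-only sample. GST-fused human transcription factors were expressed in yeast, captured on glutathione beads, barcoded with DNA and pooled with that sample, then incubated with 200 nmole of a 16-mer random double-stranded DNA library in Tris/NaCl/DTT/glycerol buffer for 30 min at room temperature. The pools were then washed, crosslinked, proximity-ligated, amplified by PCR and sequenced on an Illumina NextSeq500.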

ETV5 = ETV5 (Homo sapiens, UniProt P41161 1-510); conditions: protein: recombinant; tags: N-terminal GST; dsDNA, one strand shown
Chain of ETV5 (P41161 whole entry): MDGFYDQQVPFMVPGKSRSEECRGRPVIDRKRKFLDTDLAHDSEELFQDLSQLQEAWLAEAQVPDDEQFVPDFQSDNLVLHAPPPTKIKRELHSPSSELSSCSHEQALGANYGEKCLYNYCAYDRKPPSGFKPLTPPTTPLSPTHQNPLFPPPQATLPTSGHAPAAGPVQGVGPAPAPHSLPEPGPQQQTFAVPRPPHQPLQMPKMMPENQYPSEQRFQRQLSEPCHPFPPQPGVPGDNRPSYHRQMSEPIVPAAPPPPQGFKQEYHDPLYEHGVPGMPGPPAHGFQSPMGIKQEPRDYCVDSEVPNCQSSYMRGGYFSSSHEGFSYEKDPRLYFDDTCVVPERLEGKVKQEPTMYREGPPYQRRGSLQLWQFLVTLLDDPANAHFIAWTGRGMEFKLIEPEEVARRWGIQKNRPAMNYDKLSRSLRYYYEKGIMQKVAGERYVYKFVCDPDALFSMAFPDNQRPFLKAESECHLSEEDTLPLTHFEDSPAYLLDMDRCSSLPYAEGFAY
Outline: as §1

HSF1 = HSF1 (Homo sapiens, UniProt Q00613 1-529); conditions: protein: recombinant; tags: N-terminal GST; chain copies: 3; dsDNA, one strand shown
Chain of HSF1 (Q00613 whole entry): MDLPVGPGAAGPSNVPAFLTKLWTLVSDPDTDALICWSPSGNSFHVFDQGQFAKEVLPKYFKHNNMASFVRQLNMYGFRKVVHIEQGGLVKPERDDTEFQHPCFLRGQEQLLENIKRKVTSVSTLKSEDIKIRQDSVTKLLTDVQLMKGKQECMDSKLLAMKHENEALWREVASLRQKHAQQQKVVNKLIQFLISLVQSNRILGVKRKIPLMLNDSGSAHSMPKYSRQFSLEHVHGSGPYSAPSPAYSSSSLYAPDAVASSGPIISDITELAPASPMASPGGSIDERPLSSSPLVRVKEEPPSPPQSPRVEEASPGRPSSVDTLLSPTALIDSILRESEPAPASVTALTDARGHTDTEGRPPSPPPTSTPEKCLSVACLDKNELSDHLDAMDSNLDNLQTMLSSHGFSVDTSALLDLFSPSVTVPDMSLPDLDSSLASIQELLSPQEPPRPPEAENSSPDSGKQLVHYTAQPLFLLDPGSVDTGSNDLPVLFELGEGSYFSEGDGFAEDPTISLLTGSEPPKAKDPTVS
Outline: as §1

SPIC = target: T2, SPIC (Homo sapiens, UniProt Q8N5J4 1-248); conditions: protein: recombinant; tags: N-terminal GST; dsDNA, one strand shown
T2 sequence: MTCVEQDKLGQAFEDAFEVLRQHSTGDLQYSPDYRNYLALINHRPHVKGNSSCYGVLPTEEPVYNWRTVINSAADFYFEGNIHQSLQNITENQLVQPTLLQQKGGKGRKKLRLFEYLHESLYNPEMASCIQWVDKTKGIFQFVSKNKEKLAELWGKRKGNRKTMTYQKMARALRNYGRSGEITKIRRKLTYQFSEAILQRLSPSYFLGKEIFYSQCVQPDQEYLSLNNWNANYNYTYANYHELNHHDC
Outline: as §1

ELF4 = ELF4 (Homo sapiens, UniProt Q99607 1-663); conditions: protein: recombinant; tags: N-terminal GST; dsDNA, one strand shown
Chain of ELF4 (Q99607 whole entry): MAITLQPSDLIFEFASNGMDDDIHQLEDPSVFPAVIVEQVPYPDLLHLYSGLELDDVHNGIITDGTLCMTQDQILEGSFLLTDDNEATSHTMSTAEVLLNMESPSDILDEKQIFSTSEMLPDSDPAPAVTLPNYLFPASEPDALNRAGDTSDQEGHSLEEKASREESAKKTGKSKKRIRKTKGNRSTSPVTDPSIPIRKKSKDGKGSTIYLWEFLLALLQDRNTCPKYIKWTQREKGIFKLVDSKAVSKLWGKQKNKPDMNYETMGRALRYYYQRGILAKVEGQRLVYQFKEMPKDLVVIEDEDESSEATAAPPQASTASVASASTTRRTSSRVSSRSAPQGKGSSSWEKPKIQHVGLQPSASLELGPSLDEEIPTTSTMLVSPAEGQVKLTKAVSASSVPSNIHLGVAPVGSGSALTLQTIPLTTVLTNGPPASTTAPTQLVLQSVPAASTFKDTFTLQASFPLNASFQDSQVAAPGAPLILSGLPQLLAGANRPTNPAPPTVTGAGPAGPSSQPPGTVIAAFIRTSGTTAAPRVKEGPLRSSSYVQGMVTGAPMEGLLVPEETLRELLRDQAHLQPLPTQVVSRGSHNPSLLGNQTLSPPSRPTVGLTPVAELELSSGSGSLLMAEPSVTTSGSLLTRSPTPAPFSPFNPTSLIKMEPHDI
Outline: as §1

ELK4 = target: T3, ELK4 (Homo sapiens, UniProt P28324-2 1-405); conditions: protein: recombinant; tags: N-terminal GST; dsDNA, one strand shown
T3 sequence: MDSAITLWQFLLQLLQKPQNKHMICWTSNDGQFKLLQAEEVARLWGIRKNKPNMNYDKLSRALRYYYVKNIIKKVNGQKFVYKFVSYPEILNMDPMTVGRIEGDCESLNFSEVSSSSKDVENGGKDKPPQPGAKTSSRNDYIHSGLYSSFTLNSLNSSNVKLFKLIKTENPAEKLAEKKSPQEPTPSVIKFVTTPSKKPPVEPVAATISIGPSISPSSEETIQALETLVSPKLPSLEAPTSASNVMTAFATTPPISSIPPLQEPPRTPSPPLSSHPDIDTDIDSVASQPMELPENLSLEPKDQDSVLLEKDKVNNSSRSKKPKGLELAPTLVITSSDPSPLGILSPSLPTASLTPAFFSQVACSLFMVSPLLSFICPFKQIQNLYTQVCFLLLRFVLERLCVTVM
Outline: as §1

ETV2 = target: T4, ETV2 (Homo sapiens, UniProt O00321 1-342); conditions: protein: recombinant; tags: N-terminal GST; dsDNA, one strand shown
T4 sequence: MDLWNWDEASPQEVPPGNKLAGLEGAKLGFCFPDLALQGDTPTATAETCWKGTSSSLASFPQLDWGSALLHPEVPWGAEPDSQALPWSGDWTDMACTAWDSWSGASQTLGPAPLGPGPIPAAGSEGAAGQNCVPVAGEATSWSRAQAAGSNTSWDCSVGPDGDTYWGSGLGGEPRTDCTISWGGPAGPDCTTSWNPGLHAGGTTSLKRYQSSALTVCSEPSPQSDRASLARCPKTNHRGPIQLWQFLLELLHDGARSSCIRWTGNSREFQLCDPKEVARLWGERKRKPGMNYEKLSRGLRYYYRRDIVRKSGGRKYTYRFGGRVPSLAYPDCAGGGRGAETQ
Outline: as §1

ELF3 = target: T5, ELF3 (Homo sapiens, UniProt P78545 1-371); conditions: protein: recombinant; tags: N-terminal GST; dsDNA, one strand shown
T5 sequence: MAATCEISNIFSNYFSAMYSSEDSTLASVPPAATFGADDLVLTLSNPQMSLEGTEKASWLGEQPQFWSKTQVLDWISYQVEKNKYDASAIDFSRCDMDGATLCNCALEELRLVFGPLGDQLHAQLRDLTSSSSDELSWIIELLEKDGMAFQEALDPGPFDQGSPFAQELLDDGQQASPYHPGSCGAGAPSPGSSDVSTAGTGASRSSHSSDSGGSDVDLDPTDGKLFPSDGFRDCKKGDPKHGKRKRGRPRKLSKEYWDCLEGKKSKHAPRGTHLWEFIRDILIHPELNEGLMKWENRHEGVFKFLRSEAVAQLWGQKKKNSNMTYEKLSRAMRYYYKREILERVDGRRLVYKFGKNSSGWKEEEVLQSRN
Outline: as §1

CRX = CRX (Homo sapiens, UniProt O43186 1-299); conditions: protein: recombinant; tags: N-terminal GST; dsDNA, one strand shown
Chain of CRX (O43186 whole entry): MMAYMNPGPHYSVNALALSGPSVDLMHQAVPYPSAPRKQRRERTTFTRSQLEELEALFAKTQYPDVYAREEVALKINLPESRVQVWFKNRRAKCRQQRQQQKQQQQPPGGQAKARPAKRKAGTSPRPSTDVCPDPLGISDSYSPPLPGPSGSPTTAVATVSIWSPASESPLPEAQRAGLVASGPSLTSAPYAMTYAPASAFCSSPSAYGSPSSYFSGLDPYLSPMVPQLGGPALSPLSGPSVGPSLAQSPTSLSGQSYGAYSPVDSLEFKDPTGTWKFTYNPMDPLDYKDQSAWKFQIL
Outline: as §1

ETV1 = ETV1 (Homo sapiens, UniProt P50549 1-477); conditions: protein: recombinant; tags: N-terminal GST; dsDNA, one strand shown
Chain of ETV1 (P50549 whole entry): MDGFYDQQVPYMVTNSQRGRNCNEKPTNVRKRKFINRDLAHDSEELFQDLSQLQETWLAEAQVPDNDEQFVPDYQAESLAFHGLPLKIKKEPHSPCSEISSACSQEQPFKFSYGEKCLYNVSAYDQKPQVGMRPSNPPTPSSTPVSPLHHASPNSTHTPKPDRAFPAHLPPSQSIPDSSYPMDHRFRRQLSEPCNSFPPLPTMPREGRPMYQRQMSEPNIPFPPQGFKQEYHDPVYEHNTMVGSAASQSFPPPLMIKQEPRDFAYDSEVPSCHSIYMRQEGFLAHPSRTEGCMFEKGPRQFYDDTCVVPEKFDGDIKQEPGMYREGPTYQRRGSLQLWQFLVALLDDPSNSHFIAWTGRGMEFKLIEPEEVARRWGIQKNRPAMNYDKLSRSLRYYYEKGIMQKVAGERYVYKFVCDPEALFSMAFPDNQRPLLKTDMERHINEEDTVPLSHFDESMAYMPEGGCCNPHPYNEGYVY
Outline: as §1

ERF = target: T6, ERF (Homo sapiens, UniProt P50548 1-548); conditions: protein: recombinant; tags: N-terminal GST; dsDNA, one strand shown
T6 sequence: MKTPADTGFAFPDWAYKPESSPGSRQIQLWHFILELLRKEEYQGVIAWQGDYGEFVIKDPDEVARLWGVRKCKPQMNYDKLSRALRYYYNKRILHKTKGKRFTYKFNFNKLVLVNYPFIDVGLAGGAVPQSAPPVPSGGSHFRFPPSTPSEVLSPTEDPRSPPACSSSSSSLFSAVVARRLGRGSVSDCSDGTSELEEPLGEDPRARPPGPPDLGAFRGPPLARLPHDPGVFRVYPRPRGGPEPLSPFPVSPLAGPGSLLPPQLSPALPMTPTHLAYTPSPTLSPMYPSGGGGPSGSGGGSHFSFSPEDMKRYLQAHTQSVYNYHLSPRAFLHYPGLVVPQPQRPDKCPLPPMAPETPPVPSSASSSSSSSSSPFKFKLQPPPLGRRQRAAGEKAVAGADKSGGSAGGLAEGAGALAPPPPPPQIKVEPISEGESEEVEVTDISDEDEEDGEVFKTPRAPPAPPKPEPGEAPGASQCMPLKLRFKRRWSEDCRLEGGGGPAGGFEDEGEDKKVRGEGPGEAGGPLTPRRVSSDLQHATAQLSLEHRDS
Outline: as §1

ETV3L = target: T7, ETV3L (Homo sapiens, UniProt Q6ZN32 1-361); conditions: protein: recombinant; tags: N-terminal GST; dsDNA, one strand shown
T7 sequence: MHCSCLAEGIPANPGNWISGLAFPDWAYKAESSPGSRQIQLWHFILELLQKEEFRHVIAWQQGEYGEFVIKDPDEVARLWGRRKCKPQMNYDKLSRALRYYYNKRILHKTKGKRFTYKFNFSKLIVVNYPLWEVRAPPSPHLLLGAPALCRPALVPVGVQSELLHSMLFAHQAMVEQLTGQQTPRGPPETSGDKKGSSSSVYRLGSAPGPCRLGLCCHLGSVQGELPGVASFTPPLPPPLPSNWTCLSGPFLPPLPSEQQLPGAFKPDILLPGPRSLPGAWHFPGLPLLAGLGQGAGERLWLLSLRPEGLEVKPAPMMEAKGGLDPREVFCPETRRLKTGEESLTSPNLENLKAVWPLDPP
Outline: as §1

ETS2 = target: T8, ETS2 (Homo sapiens, UniProt P15036 1-469); conditions: protein: recombinant; tags: N-terminal GST; dsDNA, one strand shown
T8 sequence: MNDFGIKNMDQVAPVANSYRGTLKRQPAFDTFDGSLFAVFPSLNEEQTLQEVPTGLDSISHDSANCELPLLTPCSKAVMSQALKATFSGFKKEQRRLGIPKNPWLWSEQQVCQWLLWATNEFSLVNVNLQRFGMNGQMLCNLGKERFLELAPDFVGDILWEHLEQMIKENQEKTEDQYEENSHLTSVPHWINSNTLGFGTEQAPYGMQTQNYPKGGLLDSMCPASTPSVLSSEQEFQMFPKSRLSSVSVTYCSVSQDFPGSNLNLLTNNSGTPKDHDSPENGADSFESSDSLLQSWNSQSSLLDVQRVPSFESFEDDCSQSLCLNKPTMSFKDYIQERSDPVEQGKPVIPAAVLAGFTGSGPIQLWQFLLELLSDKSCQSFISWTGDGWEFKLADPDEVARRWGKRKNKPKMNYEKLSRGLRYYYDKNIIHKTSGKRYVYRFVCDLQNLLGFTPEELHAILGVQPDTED
Outline: as §1

SPDEF = target: T9, SPDEF (Homo sapiens, UniProt O95238 1-335); conditions: protein: recombinant; tags: N-terminal GST; dsDNA, one strand shown
T9 sequence: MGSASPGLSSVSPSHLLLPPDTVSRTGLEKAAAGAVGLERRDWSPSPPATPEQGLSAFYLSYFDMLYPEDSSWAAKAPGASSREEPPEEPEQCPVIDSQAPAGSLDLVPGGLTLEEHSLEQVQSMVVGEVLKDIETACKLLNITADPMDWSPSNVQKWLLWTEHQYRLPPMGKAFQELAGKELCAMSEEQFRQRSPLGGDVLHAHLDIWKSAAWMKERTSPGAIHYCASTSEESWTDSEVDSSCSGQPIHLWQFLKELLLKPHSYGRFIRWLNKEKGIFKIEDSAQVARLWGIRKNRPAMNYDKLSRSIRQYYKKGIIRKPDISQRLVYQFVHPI
Outline: as §1

ETV7 = target: T10, ETV7 (Homo sapiens, UniProt Q9Y603 1-341); conditions: protein: recombinant; tags: N-terminal GST; dsDNA, one strand shown
T10 sequence: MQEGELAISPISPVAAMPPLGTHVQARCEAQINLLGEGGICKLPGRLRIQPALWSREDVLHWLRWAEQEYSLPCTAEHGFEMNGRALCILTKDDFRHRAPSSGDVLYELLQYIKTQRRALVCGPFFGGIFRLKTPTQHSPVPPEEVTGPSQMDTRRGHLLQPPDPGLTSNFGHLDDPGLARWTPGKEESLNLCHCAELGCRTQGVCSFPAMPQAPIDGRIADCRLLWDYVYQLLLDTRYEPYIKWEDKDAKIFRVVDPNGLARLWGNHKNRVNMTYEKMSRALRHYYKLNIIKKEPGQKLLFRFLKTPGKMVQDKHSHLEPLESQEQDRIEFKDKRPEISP
Outline: as §1

ELF5 = target: T11, ELF5 (Homo sapiens, UniProt Q9UKW6-2 1-255); conditions: protein: recombinant; tags: N-terminal GST; dsDNA, one strand shown
T11 sequence: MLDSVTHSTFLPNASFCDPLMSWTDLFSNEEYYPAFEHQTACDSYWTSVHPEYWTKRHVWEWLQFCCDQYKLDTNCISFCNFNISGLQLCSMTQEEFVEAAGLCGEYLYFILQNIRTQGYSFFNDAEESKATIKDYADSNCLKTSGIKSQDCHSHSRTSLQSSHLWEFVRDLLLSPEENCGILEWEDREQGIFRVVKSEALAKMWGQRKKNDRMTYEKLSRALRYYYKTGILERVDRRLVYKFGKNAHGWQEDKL
Outline: as §1

ETV3 = target: T12, ETV3 (Homo sapiens, UniProt P41162-2 1-143); conditions: protein: recombinant; tags: N-terminal GST; dsDNA, one strand shown
T12 sequence: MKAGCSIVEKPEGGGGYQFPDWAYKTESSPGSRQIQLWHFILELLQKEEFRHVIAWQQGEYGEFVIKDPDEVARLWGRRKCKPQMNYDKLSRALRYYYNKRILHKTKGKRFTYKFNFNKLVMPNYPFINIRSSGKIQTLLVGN
Outline: as §1

ETV6 = ETV6 (Homo sapiens, UniProt P41212 1-452); conditions: protein: recombinant; tags: N-terminal GST; dsDNA, one strand shown
Chain of ETV6 (P41212 whole entry): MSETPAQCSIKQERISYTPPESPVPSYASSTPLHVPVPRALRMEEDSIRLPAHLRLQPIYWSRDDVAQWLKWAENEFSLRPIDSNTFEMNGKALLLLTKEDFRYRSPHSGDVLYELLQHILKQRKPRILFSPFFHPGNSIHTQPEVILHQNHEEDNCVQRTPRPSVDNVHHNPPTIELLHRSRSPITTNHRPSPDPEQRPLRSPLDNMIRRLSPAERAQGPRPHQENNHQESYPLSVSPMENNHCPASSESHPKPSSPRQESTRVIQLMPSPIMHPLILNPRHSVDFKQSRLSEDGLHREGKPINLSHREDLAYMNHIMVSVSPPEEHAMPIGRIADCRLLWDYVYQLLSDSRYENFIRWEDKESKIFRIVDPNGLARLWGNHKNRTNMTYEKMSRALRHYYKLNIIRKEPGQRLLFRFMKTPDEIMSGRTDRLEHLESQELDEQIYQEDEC
Outline: as §1

Sequence: CAAATA
- binding signal (FEV): 1.14 fold enrichment (6-mer frequency, TF over GST control)
- binding signal (ETV5): 1.14 fold enrichment (6-mer frequency, TF over GST control)
- binding signal (HSF1): 1.14 fold enrichment (6-mer frequency, TF over GST control)
- binding signal (SPIC): 1.09 fold enrichment (6-mer frequency, TF over GST control)
- binding signal (ELF4): 1.16 fold enrichment (6-mer frequency, TF over GST control)
- binding signal (ELK4): 1.02 fold enrichment (6-mer frequency, TF over GST control)
- binding signal (ETV2): 1.06 fold enrichment (6-mer frequency, TF over GST control)
- binding signal (ELF3): 1.4 fold enrichment (6-mer frequency, TF over GST control)
- binding signal (CRX): 1.24 fold enrichment (6-mer frequency, TF over GST control)
- binding signal (ETV1): 1.12 fold enrichment (6-mer frequency, TF over GST control)
- binding signal (ERF): 1.23 fold enrichment (6-mer frequency, TF over GST control)
- binding signal (ETV3L): 1.1 fold enrichment (6-mer frequency, TF over GST control)
- binding signal (ETS2): 1.14 fold enrichment (6-mer frequency, TF over GST control)
- binding signal (SPDEF): 1.09 fold enrichment (6-mer frequency, TF over GST control)
- binding signal (ETV7): 1.16 fold enrichment (6-mer frequency, TF over GST control)
- binding signal (ELF5): 1.06 fold enrichment (6-mer frequency, TF over GST control)
- binding signal (ETV3): 1.1 fold enrichment (6-mer frequency, TF over GST control)
- binding signal (ETV6): 1.07 fold enrichment (6-mer frequency, TF over GST control)
